# Screens from PubChem BioAssay.
# HepG2 viability: qHTS for Inhibitors of TGF-b: Cytotox Counterscreen | Potency, µM (series often up to 46.1 µM), for inactives: top-dose activity change, negative = cytotoxicity, actives largely listed as cytotoxic | 0.76% of 410,000 active | HepG2 CAGA-GFP viability, ATP luminescence, 18 h; note: potency is the fitted concentration of half-maximal effect
#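 HepG2 CAGA-GFP cells (1000/well, DMEM with 1% FBS) received compound, then TGF-beta at 500 pg/mL final, and were incubated 18 hours at 37 degrees C. Viability was read by CellTiter-Glo luminescence. Media-only wells were set as complete cell-killing and DMSO as no toxicity.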
# DT40 TDP1 no CPT: qHTS for Inhibitors of human tyrosyl-DNA phosphodiesterase 1 (TDP1): qHTS in cells in absence of CPT | DT40 Tdp1-/- hTDP1 cells, no CPT, ATP luminescence, 48 h | Potency, µM (titrated, usually from 46.2 µM), for the others: at the top dose activity change, negative = growth inhibition, most hits filed as inhibitors | 15% of 420,000 active; note: potency is the fitted concentration of half-maximal effect; % is set by controls: 0 for no effect and ±100 for the full control effect; nearly all actives have a fitted effect of over 55% in size
#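 DT40 Tdp1-/-;hTDP1 cells, no CPT (DMSO vehicle only), 400 cells/well; compounds pin-transferred; ≥48 hr, 37 °C; CellTiter-Glo 30 min RT dark, luminescence read.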
# TDP1 block: qHTS Assay for Inhibitors of Tyrosyl-DNA Phosphodiesterase (TDP1); recombinant TDP1, AlphaScreen DNA substrate cleavage; 0.28% of 350,000 active; Tyrosyl-DNA phosphodiesterase 1 (Homo sapiens), Q9NUW8; Potency, µM (titrated, usually from 130 µM), inactives show at the highest dose activity change, negative = inhibition, hits mostly inhibitors; note: potency is the fitted concentration of half-maximal effect; % is set by controls: 0 for no effect and ±100 for the full control effect; nearly all actives have a fitted effect of over 40% in size
# Target sequence (Q9NUW8 whole entry, looked up): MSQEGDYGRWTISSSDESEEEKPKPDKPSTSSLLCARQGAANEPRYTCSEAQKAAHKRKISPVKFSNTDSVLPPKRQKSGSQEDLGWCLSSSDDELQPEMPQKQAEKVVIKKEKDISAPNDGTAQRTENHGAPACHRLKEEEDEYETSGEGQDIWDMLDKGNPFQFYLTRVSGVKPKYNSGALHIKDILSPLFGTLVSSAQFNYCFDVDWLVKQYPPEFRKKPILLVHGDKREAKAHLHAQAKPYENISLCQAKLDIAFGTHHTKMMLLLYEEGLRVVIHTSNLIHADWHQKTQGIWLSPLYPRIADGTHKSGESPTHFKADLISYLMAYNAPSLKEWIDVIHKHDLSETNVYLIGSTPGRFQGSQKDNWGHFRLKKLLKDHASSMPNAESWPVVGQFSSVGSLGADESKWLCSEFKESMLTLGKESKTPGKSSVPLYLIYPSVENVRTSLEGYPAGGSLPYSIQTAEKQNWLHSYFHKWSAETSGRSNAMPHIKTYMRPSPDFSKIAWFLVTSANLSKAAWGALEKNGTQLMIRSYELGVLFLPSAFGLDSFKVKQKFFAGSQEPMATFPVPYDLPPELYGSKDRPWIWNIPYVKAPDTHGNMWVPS
#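 Steps: enzyme plus compound, 15 min RT; add biotin/phosphotyrosine-FITC oligonucleotide (15 nM final), react 5 min; add donor/acceptor beads (10 ug/ml final), 10 min; read AlphaScreen. Tdp1 at 1 nM final.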
# TGFb SMAD3 inh: qHTS for Inhibitors of TGF-b. Potency, µM (series often up to 46.1 µM), for inactives: at the highest dose activity, negative = inhibition, usual class: inhibitors. AID 588855, 2011. 1.2% of 410,000 active. HepG2 CAGA-GFP TGF-b/SMAD3 reporter, GFP fluorescence, 18 h; TGF-beta stimulated, 500 pg/mL final; note: potency is the fitted concentration of half-maximal effect; % is set by controls: 0 for no effect and ±100 for the full control effect; nearly all actives have a fitted effect of over 65% in size
#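 GFP signal (ex488/em500-530) from TGF-beta-stimulated HEPG2 CAGA-GFP cells, 500 pg/mL final, 18 h at 37 degrees C in DMEM plus 1% FBS, normalized to unstimulated and DMSO-stimulated controls.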
# DT40 TDP1 CPT: qHTS for Inhibitors of human tyrosyl-DNA phosphodiesterase 1 (TDP1): qHTS in cells in presence of CPT. chicken DT40 Tdp1-/-;hTDP1 cells + 20 nM CPT, ATP luminescence, 48 h. Potency, µM (top dose mostly 46.2 µM), without a hit: at the highest dose activity change, negative = growth inhibition, hits mostly inhibitors. 12% of 420,000 active. AID 686979, 2013; note: potency is the fitted concentration of half-maximal effect; % is set by controls: 0 for no effect and ±100 for the full control effect; nearly all actives have a fitted effect of over 55% in size
#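 Chicken DT40 Tdp1-/- cells complemented with human TDP1, 400 cells/well, exposed to compounds plus 20 nM camptothecin for at least 48 h at 37 C; viability read as ATP content by CellTiter-Glo luminescence.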
# IL-1B inflam inh: qHTS for Inhibitors of Inflammasome Signaling: IL-1-beta AlphaLISA Primary Screen | 4.7% of 360,000 active | THP-1 LPS/ATP IL-1B secretion, AlphaLISA, 16 h; active compounds read low | activity change, % at 57.5 µM | AID 743279, 2014; in the data active = activity change below about -50%; inconclusive = mostly about -30% to -49%; note: % is set by controls: 0 for no effect and ±100 for the full control effect
#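 Secreted IL-1B measured by AlphaLISA bead assay after 16 h compound exposure of THP-1 cells; compounds (final up to 57.5 uM) added 1 h before LPS (250 ng/mL) and ATP (1.25 mM) stimulation; lower signal means less secretion.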
# Starred values were filed as active, the others as inactive; ? = inconclusive; . = not tested or not shown; [ ] = remark or other dose. The list is not random: actives were taken first. Their share in the collection is about 19%. Unless noted, calls come from the whole dose curve; as a rule, active = well fitted curve in the direction sought with a large enough effect; inconclusive = small, poorly fitted or top-dose-only effect, or another doubt; inactive = no such curve, though single readings can be large; an effect the other way counts as inactive or inconclusive.
SMILES,HepG2 viability,DT40 TDP1 no CPT,TDP1 block,TGFb SMAD3 inh,DT40 TDP1 CPT,IL-1B inflam inh
COC(=O)Cn1c(C(=O)N(C)C)cc2c1C[C@H]1CN(C(=O)c3ccccc3)[C@@](Cc3ccc(OC)cc3)(C(=O)OC)[C@@H]21,.,.,11.7%,.,.,.
[O]=[Bi][O][Bi]=[O],.,1.3%,4.3%,.,0.0%,.
CCn1c(=S)sc2c(=O)n(-c3ccccc3)c(SCC(=O)NCc3ccco3)nc21,5.7%,?,5.2%,8.3%,17.8µM*,-12.8
Cc1cc(C)n(-c2nc3cc(Cl)ccc3nc2Nc2ccc(CC(=O)O)cc2)n1,-1.0%,-9.5%,0.0%,-1.1%,-24.4%,.
O=C(O)/C=C/C(=O)Nc1ccc(N2CCOCC2)nc1N1CCOCC1,-53.2%,23.1µM*,6.8%,13.9%,20.6µM*,-6.8
COc1cccc(N2CCN(C(=O)c3cccc(NC(=O)c4nsc5ccccc45)c3)CC2)c1,-42.3%,20.6µM*,5.4%,-4.6%,?,.
COc1ccc(C)cc1S(=O)(=O)N1CCCC(C(=O)NC2CC2)C1 (centres undefined),-6.5%,2.3%,5.3%,2.1%,15.8%,9.6
COc1ccccc1C(=O)Nc1cc2c(cc1N1CCCCC1)n(C)c(=O)n2C,-10.7%,13µM*,-8.5%[12.3 µM],-19.2%,5.8µM*,.
CCC1CN(CC(=O)NCc2cccc(Br)c2)c2ccccc2S1 (centres undefined),-37.7%,.,10.1%,-23.2%,.,.
C/C(Cn1cnc([N+](=O)[O-])n1)=N\NC(=O)c1ccc(F)cc1,-42.3%,-16.4%,6.5%[56.1 µM],-3.2%,6.8%,-0.1
CC(C)N1CCC(n2nccc2NC(=O)c2ccc3c(c2)OCO3)CC1,-5.8%,5.8%,1.1%[56.1 µM],2.4%,1.6%,26.1
CCn1c(SCC(=O)N2CCCCCC2)nc2ccccc2c1=O,-3.2%,?,3.2%,-18.7%,20.6µM*,-10.6
CCn1c(SCc2ccc(C#N)cc2)nnc1-c1ccc(S(=O)(=O)N2CCCCC2)cc1,-45.8%,?,-3.1%,0.0%,14.6µM*,-6.4
COc1ccc(/C=N/NC(=O)CCn2c3ccccc3c3ccccc32)cc1O,-16.7%,1.64µM*,2.6%,?,1.46µM*,-6.3
CC(C)(C)NC(=O)NC(=O)CN1C(=O)NC(c2ccccc2)(c2ccccc2)C1=O,-28.7%,25.9µM*,0.2%,28.1%,?,?
COc1cc(OC)c(NC(=O)C(c2ccccc2)N2Cc3ccccc3C2=O)cc1Cl (centres undefined),-2.9%,-23.3%,3.7%,-33.3%,?,.
COC(=O)C1=C(C(=O)OC)[C@@H]2N(C)c3ccc(OC)cc3[C@@]23C[C@@H](C(=O)OC)N(S(=O)(=O)c2ccc4c(c2)OCCN4C)C3=N1,.,.,12.5%[12.3 µM],.,.,.
COc1ccc2c(ccc[n+]2CC(=O)c2ccccc2)c1,-3.5%,4.9%,.,3.1%,?,31.0
O=C(Nc1ccc(F)c(Cl)c1)C1CCCCC1,-11.9%,-5.4%,.,-17.4%,-5.1%,-14.3
C[C@H]1CN([C@@H](C)CO)C(=O)c2cccc(NS(=O)(=O)c3ccc(F)cc3)c2O[C@H]1CN(C)Cc1ccc(Cl)c(Cl)c1,-12.4%,?,4.1%,?,?,?
COC(=O)[C@]12CCCCC=C1N(CCc1ccc(OC)c(OC)c1)C(=O)[C@H](CC(=O)NCc1cccs1)C2,.,16.4µM*,.,.,20.6µM*,-29.2
CCOC(=O)c1[nH]c(C)c(C(=O)Nc2ccccc2F)c1C,6.7%,2.59µM*,5.2%,?,2.31µM*,0.0
COc1ccc(C(=O)Nc2ccc(C(=O)OCc3cc(=O)n4nc(C5CC5)sc4n3)cc2)cc1,-0.1%,-0.4%,-8.8%,11.5%,-19.0%,.
